The assay in a line: NSCLC 1 Cell Viability Secondary Assay for qHTS Assay for Epigenetic Modulator. Particulars: NSCLC 1 cells viability, MTS absorbance, 4 days. An excerpt: NIH Molecular Libraries Screening Centers Network [MLSCN] NIH Chemical Genomics Center [NCGC] MLSCN Grant: 1 X01 MH079860-01 Assay Provider: Elisabeth D. Martinez, University of Texas SW Medical Center NCGC Assay Overview: This secondary assay characterizes selected actives identified in the qHTS of the Locus Derepression (LDR) assay (PubChem AID 597). The LDR assay detects the derepression of a GFP reporter that is stably integrated in a region of the genome of murine c127i mammary cells that is presumably silenced. Compounds that cause derepression of the locus to express GFP are identified by enumerating GFP positive cells using a laser-scanning microplate cytometer. […] NSCLC 1 cell viability was measured using Cell Titer 96 AQueous One (Promega), an assay which detects the ability of metabolically active cells to reduce a tetrazolium salt substrate (MTS), into a soluble formazan product that can be measured by colorimetry.
NCGC Assay Protocol Summary NSCLC 1 cells were plated in 96-well flat bottom tissue culture dishes (Corning) and grown overnight at 37 C and 5% CO2, then treated with compounds, incubated 4 days, and assayed for viability using the Cell Titer 96 AQueous One kit (Promega) according to the manufacturer's protocol. Absorbance at 490 nm and 650 nm (reference) was measured by a Spectra Max (Molecular Devices). […]
(In general: Quantitative high-throughput screening tests each substance at several concentrations.)

Outcome data for one compound are collected here from PubChem BioAssay AID1036 (National Center for Advancing Translational Sciences (NCATS), 2008).

Records with an inconclusive call do not appear. Activity calls are given as the source filed them. Calls come from the whole dose curve.

As for `CN1CSC(=S)N(C)C1`, the compound was classed as inactive.
